# Measured values: publication PMC11062922 (Nature Chemical Biology, 2023)
# Like-named read-outs stand apart in the source and are kept apart here.
# Key:
# SIK2 = settings: read-out: apparent Kd, n = 1
# STK3 = settings: read-out: apparent Kd, n = 1
substance,measurement,setting,value
Lestaurtinib,potency estimated from few doses,"SIK2; compound concentrations:100 nM and 1000 nM (sheet 'Lestaurtinib' of Supplementary Table 1),run:Lestaurtinib_02584_R3,Plate:MR017",53.4 nM
same,potency estimated from few doses,"SIK2; compound concentrations:100 nM and 1000 nM (sheet 'Lestaurtinib' of Supplementary Table 1),run:Lestaurtinib_02601_R2,Plate:MR018",94.3 nM
same,potency estimated from few doses,"SIK2; compound concentrations:100 nM and 1000 nM (sheet 'Lestaurtinib' of Supplementary Table 1),run:Lestaurtinib_02601_R3,Plate:MR018",40.2 nM
same,potency estimated from few doses,"SIK2; compound concentrations:100 nM and 1000 nM (sheet 'Lestaurtinib' of Supplementary Table 1),run:Lestaurtinib_02606_R1,Plate:MR019",51.2 nM
same,potency estimated from few doses,"SIK2; compound concentrations:100 nM and 1000 nM (sheet 'Lestaurtinib' of Supplementary Table 1),run:Lestaurtinib_02606_R2,Plate:MR019",45.6 nM
same,potency estimated from few doses,"SIK2; compound concentrations:100 nM and 1000 nM (sheet 'Lestaurtinib' of Supplementary Table 1),run:Lestaurtinib_02624_R1,Plate:MR020",51.5 nM
same,potency estimated from few doses,"SIK2; compound concentrations:100 nM and 1000 nM (sheet 'Lestaurtinib' of Supplementary Table 1),run:Lestaurtinib_02624_R2,Plate:MR020",49.5 nM
same,potency estimated from few doses,"SIK2; compound concentrations:100 nM and 1000 nM (sheet 'Lestaurtinib' of Supplementary Table 1),run:Lestaurtinib_02624_R3,Plate:MR020",46.5 nM
same,potency estimated from few doses,"SIK2; compound concentrations:100 nM and 1000 nM (sheet 'Lestaurtinib' of Supplementary Table 1),run:Lestaurtinib_02724_R1,Plate:MR021",73.9 nM
same,potency estimated from few doses,"SIK2; compound concentrations:100 nM and 1000 nM (sheet 'Lestaurtinib' of Supplementary Table 1),run:Lestaurtinib_02724_R2,Plate:MR021",44.8 nM
same,potency estimated from few doses,"SIK2; compound concentrations:100 nM and 1000 nM (sheet 'Lestaurtinib' of Supplementary Table 1),run:Lestaurtinib_02724_R3,Plate:MR021",50.5 nM
same,potency estimated from few doses,"SIK2; compound concentrations:100 nM and 1000 nM (sheet 'Lestaurtinib' of Supplementary Table 1),run:Lestaurtinib_02741_R1,Plate:MR023",57.2 nM
same,potency estimated from few doses,"SIK2; compound concentrations:100 nM and 1000 nM (sheet 'Lestaurtinib' of Supplementary Table 1),run:Lestaurtinib_02741_R2,Plate:MR023",71.3 nM
same,potency estimated from few doses,"SIK2; compound concentrations:100 nM and 1000 nM (sheet 'Lestaurtinib' of Supplementary Table 1),run:Lestaurtinib_02741_R3,Plate:MR023",54.5 nM
same,potency estimated from few doses,"SIK2; compound concentrations:100 nM and 1000 nM (sheet 'Lestaurtinib' of Supplementary Table 1),run:Lestaurtinib_02748_R1,Plate:MR024",48.8 nM
same,potency estimated from few doses,"SIK2; compound concentrations:100 nM and 1000 nM (sheet 'Lestaurtinib' of Supplementary Table 1),run:Lestaurtinib_02748_R2,Plate:MR024",56.4 nM
same,potency estimated from few doses,"SIK2; compound concentrations:100 nM and 1000 nM (sheet 'Lestaurtinib' of Supplementary Table 1),run:Lestaurtinib_02748_R3,Plate:MR024",51.6 nM
same,potency estimated from few doses,"SIK2; compound concentrations:100 nM and 1000 nM (sheet 'Lestaurtinib' of Supplementary Table 1),run:Lestaurtinib_02752_R2,Plate:MR025",56 nM
same,potency estimated from few doses,"SIK2; compound concentrations:100 nM and 1000 nM (sheet 'Lestaurtinib' of Supplementary Table 1),run:Lestaurtinib_02752_R3,Plate:MR025",56 nM
same,potency estimated from few doses,"SIK2; compound concentrations:100 nM and 1000 nM (sheet 'Lestaurtinib' of Supplementary Table 1),run:Lestaurtinib_02765_R1,Plate:MR026",49.7 nM
same,potency estimated from few doses,"SIK2; compound concentrations:100 nM and 1000 nM (sheet 'Lestaurtinib' of Supplementary Table 1),run:Lestaurtinib_02765_R2,Plate:MR026",91.3 nM
same,potency estimated from few doses,"SIK2; compound concentrations:100 nM and 1000 nM (sheet 'Lestaurtinib' of Supplementary Table 1),run:Lestaurtinib_02766_R1,Plate:MR027",43.3 nM
same,potency estimated from few doses,"SIK2; compound concentrations:100 nM and 1000 nM (sheet 'Lestaurtinib' of Supplementary Table 1),run:Lestaurtinib_02766_R2,Plate:MR027",26.9 nM
same,potency estimated from few doses,"SIK2; compound concentrations:100 nM and 1000 nM (sheet 'Lestaurtinib' of Supplementary Table 1),run:Lestaurtinib_02768_R2,Plate:MR028",45.1 nM
same,potency estimated from few doses,"SIK2; compound concentrations:100 nM and 1000 nM (sheet 'Lestaurtinib' of Supplementary Table 1),run:Lestaurtinib_02768_R3,Plate:MR028",47.4 nM
same,potency estimated from few doses,"SIK2; compound concentrations:100 nM and 1000 nM (sheet 'Lestaurtinib' of Supplementary Table 1),run:Lestaurtinib_02795_R1,Plate:MR022",59.7 nM
same,potency estimated from few doses,"SIK2; compound concentrations:100 nM and 1000 nM (sheet 'Lestaurtinib' of Supplementary Table 1),run:Lestaurtinib_02795_R2,Plate:MR022",62.3 nM
same,potency estimated from few doses,"SIK2; compound concentrations:100 nM and 1000 nM (sheet 'Lestaurtinib' of Supplementary Table 1),run:Lestaurtinib_02795_R3,Plate:MR022",165 nM
same,potency estimated from few doses,"SIK2; compound concentrations:100 nM and 1000 nM (sheet 'Lestaurtinib' of Supplementary Table 1),run:Lestaurtinib_02802_R1,Plate:MR029",49.8 nM
same,potency estimated from few doses,"SIK2; compound concentrations:100 nM and 1000 nM (sheet 'Lestaurtinib' of Supplementary Table 1),run:Lestaurtinib_02802_R2,Plate:MR029",52.5 nM
same,potency estimated from few doses,"SIK2; compound concentrations:100 nM and 1000 nM (sheet 'Lestaurtinib' of Supplementary Table 1),run:Lestaurtinib_02802_R3,Plate:MR029",25.3 nM
same,potency estimated from few doses,"SIK2; compound concentrations:100 nM and 1000 nM (sheet 'Lestaurtinib' of Supplementary Table 1),run:Lestaurtinib_02896_R2,Plate:MR030",44.8 nM
same,potency estimated from few doses,"SIK2; compound concentrations:100 nM and 1000 nM (sheet 'Lestaurtinib' of Supplementary Table 1),run:Lestaurtinib_03172_R1,Plate:MR031",46.2 nM
same,potency estimated from few doses,"SIK2; compound concentrations:100 nM and 1000 nM (sheet 'Lestaurtinib' of Supplementary Table 1),run:Lestaurtinib_03172_R2,Plate:MR031",51.4 nM
same,potency estimated from few doses,"SIK2; compound concentrations:100 nM and 1000 nM (sheet 'Lestaurtinib' of Supplementary Table 1),run:Lestaurtinib_03172_R3,Plate:MR031",49.5 nM
same,potency estimated from few doses,"SIK2; compound concentrations:100 nM and 1000 nM (sheet 'Lestaurtinib' of Supplementary Table 1),run:Lestaurtinib_03252_R2,Plate:MR032",34.3 nM
same,potency estimated from few doses,"SIK2; compound concentrations:100 nM and 1000 nM (sheet 'Lestaurtinib' of Supplementary Table 1),run:Lestaurtinib_03260_R1,Plate:MR033",77.2 nM
same,potency estimated from few doses,"SIK2; compound concentrations:100 nM and 1000 nM (sheet 'Lestaurtinib' of Supplementary Table 1),run:Lestaurtinib_03260_R3,Plate:MR033",54.9 nM
same,potency estimated from few doses,"STK3; compound concentrations:100 nM and 1000 nM (sheet 'Lestaurtinib' of Supplementary Table 1),run:Lestaurtinib_02339_R1,Plate:MR001",36.6 nM
same,potency estimated from few doses,"STK3; compound concentrations:100 nM and 1000 nM (sheet 'Lestaurtinib' of Supplementary Table 1),run:Lestaurtinib_02339_R2,Plate:MR001",36.6 nM
same,potency estimated from few doses,"STK3; compound concentrations:100 nM and 1000 nM (sheet 'Lestaurtinib' of Supplementary Table 1),run:Lestaurtinib_02364_R1,Plate:MR002",36.5 nM
same,potency estimated from few doses,"STK3; compound concentrations:100 nM and 1000 nM (sheet 'Lestaurtinib' of Supplementary Table 1),run:Lestaurtinib_02364_R3,Plate:MR002",51.5 nM
